Tests used:
Type in all cases: functional
[1] = biological target: Solute carrier family 2, facilitated glucose transporter member 1 (Homo sapiens) (UniProt P11166); experiment: ST_JUDE_LEISH: Cytotoxicity at 2uM final concentration against transgenic Leishmania Mexicana promastigotes LmGLUT1 that are glucose transport deficient and complemented with the human glucose transporter GLUT1. Activity is measured by DNA content using SYBR green in vitro
[2] = biological target: Hexose transporter 1 (Plasmodium falciparum) (UniProt O97467); experiment: ST_JUDE_LEISH: Cytotoxicity at 2uM final concentration against transgenic Leishmania Mexicana promastigotes LmPfHT that are glucose transport deficient and complemented with the Plasmodium falciparum hexose transporter. Activity is measured by DNA content using SYBR green in vitro
[3] = biological target: Glucose transporter (Leishmania mexicana) (UniProt O61059); experiment: ST_JUDE_LEISH: Cytotoxicity at 2uM final concentration against transgenic Leishmania Mexicana promastigotes LmGT2 that are glucose transport deficient and complemented with the L. Mexicana glucose transporter 2. Activity is measured by DNA content using SYBR green in vitro

Sequence of Solute carrier family 2, facilitated glucose transporter member 1 (Homo sapiens) (P11166 whole entry): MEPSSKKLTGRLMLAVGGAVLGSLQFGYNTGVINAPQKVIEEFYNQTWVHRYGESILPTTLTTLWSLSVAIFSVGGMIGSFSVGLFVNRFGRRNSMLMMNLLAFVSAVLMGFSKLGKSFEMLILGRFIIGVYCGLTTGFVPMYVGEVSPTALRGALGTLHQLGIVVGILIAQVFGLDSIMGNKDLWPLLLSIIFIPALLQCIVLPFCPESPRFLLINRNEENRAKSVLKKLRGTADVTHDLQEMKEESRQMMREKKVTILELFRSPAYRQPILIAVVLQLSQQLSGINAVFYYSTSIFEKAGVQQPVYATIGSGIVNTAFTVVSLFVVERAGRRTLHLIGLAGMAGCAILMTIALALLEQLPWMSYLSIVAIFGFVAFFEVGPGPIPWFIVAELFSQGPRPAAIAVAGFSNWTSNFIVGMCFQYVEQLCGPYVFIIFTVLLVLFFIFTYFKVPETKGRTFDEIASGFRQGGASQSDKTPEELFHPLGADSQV

Structure (SMILES): O=C(NC1CCN(Cc2ccccc2)CC1)c1cc(-c2ccncc2)c(-c2ccc(Cl)c(O)c2)o1
- inhibition [1]: 2.8%
- inhibition [2]: 1.63%
- inhibition [3]: 0.77%

Structure (SMILES): CN(CCc1ccccc1)c1ncc(-c2cccc(CNCCC3CCCN3C)c2)cn1 (stereo not drawn)
- inhibition [1]: 111%
- inhibition [2]: 67%
- inhibition [3]: 109%

Structure (SMILES): COc1ccc(O)c(C(=O)c2cc(C(=O)NCCc3ccccc3)c(=O)n(CCc3ccccc3)c2)c1
- inhibition [1]: 4.48%
- inhibition [2]: 3.07%
- inhibition [3]: 5.64%

Structure (SMILES): O=S(=O)(Nc1cc2c(cc1O)CCN(C1CCC1)CC2)c1ccc(-c2ccc(F)cc2)cc1
- inhibition [1]: 5.67%
- inhibition [2]: 8.27%
- inhibition [3]: 3.1%

Structure (SMILES): COc1ccc(C(=O)Nc2cc(Br)c3c(c2)CNCC3)cc1Br
- inhibition [1]: 2.73%
- inhibition [2]: 3.54%
- inhibition [3]: 1.69%

Structure (SMILES): FC(F)(F)c1ccccc1OCc1cc(-c2ccncc2)c(COc2ccccc2C(F)(F)F)cc1C1=CCNCC1
- inhibition [1]: 2.44%
- inhibition [2]: 2.17%
- inhibition [3]: 2.81%

Structure (SMILES): CN1CCC(N2CCN(c3ccc4c(=O)nc(CCc5cccc(F)c5F)n(CC(=O)N(C)Cc5ccc(-c6ccc(C(F)(F)F)cc6)cc5)c4n3)CC2)CC1
- inhibition [1]: -0.12%
- inhibition [2]: 0.33%
- inhibition [3]: 6.67%

Structure (SMILES): CC(C)[C@H](NC(=O)c1c(F)cccc1F)C(=O)Nc1ccc(Cc2nc3ccccc3s2)cc1
- inhibition [1]: 4.82%
- inhibition [2]: 4.54%
- inhibition [3]: 4.17%

Structure (SMILES): COc1ccc(CC(=O)NC(CCN2CCC3(CC2)CN(S(C)(=O)=O)c2ccccc23)c2ccc(Cl)c(Cl)c2)cc1OC (stereo not drawn)
- inhibition [1]: 3.24%
- inhibition [2]: 3.56%
- inhibition [3]: 2.27%

Structure (SMILES): COc1ccc(C(=O)NCc2ccccc2-c2ccc(C(C)(C)C)cc2)cc1O
- inhibition [1]: 3.25%
- inhibition [2]: 5.39%
- inhibition [3]: 1.49%

Structure (SMILES): CCN(CCO)CCCC(C)Nc1ccnc2cc(Cl)ccc12 (stereo not drawn)
- inhibition [1]: 7%
- inhibition [2]: 7.44%
- inhibition [3]: 6.05%

— ChEMBL document CHEMBL3433997, “St. Jude Leishmania screening dataset” (2016)
